Source: PubChem (Broad Institute)
Rows were chosen to be rich in hits. Some 3.2% of all compounds tested hit in one or more screens of this group.
GSIS activator – GLuc luminescence reporter in INS-1E cells, primary screen for activators of glucose-dependent secretion of insulin | INS-1E GLuc reporter insulin secretion, 2-3 h | activation, % at 16.6 µM | 370,000 tested, 0.61% active;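 active = lowest replicate activation of at least 40%, so every replicate reaches that level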;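 also: 0% = median of neutral control wells and 100% = median of IBMX positive control wells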
DENV2 CPE – inhibitors of DENV2 cytopathic effect; DENV2-infected cells, cytopathic effect rescue, plate reader; CPE inhibition, % at 9.99 µM; 350,000 tested, 1.7% active; AID 651640; in the data active = CPE inhibition above about 20%, passing the limit was not always enough; inconclusive = no clear call, values can overlap the other calls; tested in BHK-21 cells;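 also: 0% = median of neutral control wells and 100% = median of positive control wells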
Ecoli rRNA inh – inhibits bacterial ribosomal RNA function over humanized ribosomes. E. coli WT GFP vs humanized-ribosome RFP mutants, fluorescence, 24 h; hits give low values; DMSO median 0, no signal -100. GFP signal change (wild-type ribosome), % (concentration not given with the values). 350,000 tested, 1.6% active. AID 720706;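 active = significant combined selectivity score with lowered wild-type GFP, culture density cut under 30%, mutant RFP and density less affected; inactive = any of these conditions unmet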
ERAP1 HTS inh – blocks human ERAP1 aminopeptidase activity | Q9NZ08 | recombinant ERAP1, Leu-AMC fluorescence, 60 min | inhibition, % at 10.7 µM | 340,000 tested, 0.15% active;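 active = mean replicate inhibition of at least 30%, or all replicates individually reaching that 30% level; inactive = mean below 30% and not every replicate reaching it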;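 also: 0% = neutral control wells and 100% = L-leucinethiol positive control wells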
Target sequence (Q9NZ08 whole entry, looked up): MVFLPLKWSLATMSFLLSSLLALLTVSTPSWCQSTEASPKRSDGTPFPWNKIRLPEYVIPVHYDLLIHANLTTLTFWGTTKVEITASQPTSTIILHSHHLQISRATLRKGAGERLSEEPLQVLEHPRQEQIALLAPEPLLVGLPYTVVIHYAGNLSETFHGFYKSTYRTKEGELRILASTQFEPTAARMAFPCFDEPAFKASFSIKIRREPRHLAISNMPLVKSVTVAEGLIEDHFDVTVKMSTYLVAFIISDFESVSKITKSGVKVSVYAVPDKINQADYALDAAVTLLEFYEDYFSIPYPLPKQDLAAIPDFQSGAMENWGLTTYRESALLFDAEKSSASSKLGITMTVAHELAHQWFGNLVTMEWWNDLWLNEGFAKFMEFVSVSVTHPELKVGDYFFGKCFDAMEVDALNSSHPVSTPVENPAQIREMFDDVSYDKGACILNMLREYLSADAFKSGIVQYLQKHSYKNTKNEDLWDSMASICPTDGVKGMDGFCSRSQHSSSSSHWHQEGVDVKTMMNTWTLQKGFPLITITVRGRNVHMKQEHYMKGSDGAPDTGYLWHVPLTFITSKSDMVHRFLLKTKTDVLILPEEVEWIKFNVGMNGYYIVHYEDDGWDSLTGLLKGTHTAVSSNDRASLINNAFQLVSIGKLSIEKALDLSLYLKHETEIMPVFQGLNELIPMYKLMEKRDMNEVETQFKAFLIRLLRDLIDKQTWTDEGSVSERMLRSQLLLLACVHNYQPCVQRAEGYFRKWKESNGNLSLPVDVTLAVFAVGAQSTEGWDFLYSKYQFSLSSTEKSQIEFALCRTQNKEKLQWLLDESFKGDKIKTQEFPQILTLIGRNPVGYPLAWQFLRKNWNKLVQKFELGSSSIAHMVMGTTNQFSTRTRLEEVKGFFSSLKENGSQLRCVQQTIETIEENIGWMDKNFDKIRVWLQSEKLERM
PGC1a acetyl inh – modulators of PGC1a acetylation; U2OS PGC1a acetylation, AlphaScreen anti-acetyl-lysine; with virally co-expressed GCN5 acetyltransferase; inhibition, % at 15.6 µM; 350,000 tested, 0.17% active; AID 651687;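 active = every replicate shows inhibition of at least 40%; inconclusive = mean inhibition at least 40% but some replicate below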;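 also: 0% = neutral control wells and 100% = positive control wells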
CaV13 FRET inh – Disruptors of the CACNA1D IQ motif to Ca2+-dependent inactivation inhibitor domain association, primary screening, Förster resonance energy transfer in intact living …; inhibition, % at 12.3 µM; 340,000 tested, 0.098% active; HEK cells, CFP/YFP FRET ICDI-IQ, plate reader, 10 min; percent FRET-ratio fall versus neutral wells;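 active = mean replicate inhibition of at least 30% and at least 1% of replicates passing that level; inconclusive = only one of the two criteria is met; inactive = neither criterion is met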;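 also: 0% = median of the neutral control wells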
* marks the source's active call; other numbers are inactive results; ! = a repeat was not active.

Results for CCN1CCN(Cc2c(O)ccc3c(C)cc(=O)oc23)CC1 ?
GSIS activator: 1; DENV2 CPE: 5; Ecoli rRNA inh: 9; ERAP1 HTS inh: 33*; PGC1a acetyl inh: 1; CaV13 FRET inh: -3

Results for O=C1NC(=Nc2ccc(O)cc2)S/C1=C\C=C\c1ccco1 ?
GSIS activator: -5; DENV2 CPE: 4; Ecoli rRNA inh: -24*; CaV13 FRET inh: -15

What do the screens show for `COc1cccc(C(=O)N2C[C@@H]3[C@H](c4ccccc42)[C@H](CO)N3C(=O)c2ccc(F)cc2)c1`?
GSIS activator: 17; DENV2 CPE: -9; Ecoli rRNA inh: 3; ERAP1 HTS inh: 3; PGC1a acetyl inh: 2

Results for CCOC(=O)c1nn(-c2ccccc2)c2nc(Nc3ccccc3)cc(=O)n12 ?
GSIS activator: 78*; PGC1a acetyl inh: 10; CaV13 FRET inh: -5

What do the screens show for `O=C(N[C@H]1CC[C@H](CCNS(=O)(=O)c2ccccc2)O[C@@H]1CO)c1cccnc1`?
GSIS activator: 8; DENV2 CPE: -5; Ecoli rRNA inh: 1; ERAP1 HTS inh: -2; PGC1a acetyl inh: -4

How did Cc1c(C(=O)N2CCN(c3ccccc3)CC2)oc2c1C(=O)CC(C)(C)C2 do in these assays?
GSIS activator: -5; DENV2 CPE: 6; Ecoli rRNA inh: -23*; ERAP1 HTS inh: 5; CaV13 FRET inh: -2

Results for Nc1nc(NCCOCCO)nc(NCC2CCCO2)c1[N+](=O)[O-] (stereo not drawn) ?
GSIS activator: -12; DENV2 CPE: 0; Ecoli rRNA inh: 4; ERAP1 HTS inh: 4; CaV13 FRET inh: 2

What do the screens show for `O=C(Nc1ccc(F)cc1)Nc1ccc2c(c1)[C@H]1C[C@H](CC(=O)N3CCCCC3)O[C@@H](CO)[C@H]1O2`?
GSIS activator: -7; DENV2 CPE: 21*; Ecoli rRNA inh: -2; PGC1a acetyl inh: -1

Results for O=C(O)C[C@@H]1C[C@@H]2c3cc(NC(=O)Nc4ccc(F)cc4)ccc3O[C@@H]2[C@H](CO)O1 ?
GSIS activator: 4; DENV2 CPE: 2; Ecoli rRNA inh: 2; ERAP1 HTS inh: 1; PGC1a acetyl inh: 5

Results for CCC(=O)Nc1ccc2c(c1)C(=O)N(C)[C@@H]1CC[C@@H](CC(=O)NCCc3ccncc3)O[C@@H]1CO2 ?
GSIS activator: 10; Ecoli rRNA inh: 1; PGC1a acetyl inh: -8

How did C[C@@H]1CN([C@H](C)CO)C(=O)c2cc(NC(=O)C3CCCCC3)ccc2O[C@@H](C)CCCCO[C@@H]1CN(C)S(=O)(=O)c1cn(C)cn1 do in these assays?
GSIS activator: -6; DENV2 CPE: 4; Ecoli rRNA inh: 1; ERAP1 HTS inh: -1

What do the screens show for `O=C1C(Oc2ccccc2)C(c2cccs2)N1Cc1ccc2c(c1)OCO2` (stereo not drawn)?
GSIS activator: -6

How did COc1cc(C)ccc1OCc1cc(C(=O)NCCN2CCCC(O)C2)no1 (stereo not drawn) do in these assays?
GSIS activator: 13; DENV2 CPE: 62*; Ecoli rRNA inh: 2; ERAP1 HTS inh: 0; PGC1a acetyl inh: -5

What do the screens show for `CCCCC(=O)N(C)c1c(CC)nc2c(OCc3ccc(C(F)(F)F)cc3)cccn12`?
GSIS activator: 53*; DENV2 CPE: -4; Ecoli rRNA inh: 5; ERAP1 HTS inh: -3; PGC1a acetyl inh: -18; CaV13 FRET inh: -6

Results for CCc1ccc(C(=O)CN2C(=O)NC3(CCOc4ccccc43)C2=O)s1 (stereo not drawn) ?
DENV2 CPE: 2; ERAP1 HTS inh: 5; PGC1a acetyl inh: -5; CaV13 FRET inh: -18

Results for O=C(C1CCCC1)N1CCC(CC2CC(c3cccc(Br)c3)=NO2)(C(=O)NCC2CCCCC2)CC1 (stereo not drawn) ?
GSIS activator: -12; DENV2 CPE: 53*; Ecoli rRNA inh: -10; ERAP1 HTS inh: -6; PGC1a acetyl inh: -15; CaV13 FRET inh: -4

Results for Cc1ccc2c(c1)N(C(C)C(=O)NCc1ccccn1)C(=O)CO2 (stereo not drawn) ?
GSIS activator: 32; DENV2 CPE: 8; Ecoli rRNA inh: 3; ERAP1 HTS inh: -3; CaV13 FRET inh: -8

Results for Cc1ccc2nc(-c3cccc(S(=O)(=O)N4CCCC4)c3)cn2c1 ?
GSIS activator: 18; DENV2 CPE: 6; Ecoli rRNA inh: -1; ERAP1 HTS inh: 3; CaV13 FRET inh: -3

What do the screens show for `C/C=C/c1ccc2c(c1)O[C@H](CN(C)C(=O)CC)[C@@H](C)CN([C@H](C)CO)S2(=O)=O`?
GSIS activator: 35; DENV2 CPE: -10; Ecoli rRNA inh: -4; ERAP1 HTS inh: -1; PGC1a acetyl inh: 5

Results for CO[C@H]1CN(C)C(=O)c2ccc(NS(=O)(=O)c3ccc(C)cc3)cc2OC[C@@H](C)NC[C@H]1C ?
GSIS activator: 12; DENV2 CPE: -9; Ecoli rRNA inh: 2; ERAP1 HTS inh: -2; PGC1a acetyl inh: -4

What do the screens show for `COC(=O)c1ccccc1NC(=O)c1ccc2c(c1)CC(C)O2` (stereo not drawn)?
GSIS activator: -9; DENV2 CPE: 9; Ecoli rRNA inh: -29*; ERAP1 HTS inh: 1; CaV13 FRET inh: -3

How did CCCNC(=O)C[C@@H]1CC[C@H]2[C@H](COc3ccc(NC(=O)c4ccc(C(F)(F)F)cc4)cc3C(=O)N2C)O1 do in these assays?
GSIS activator: -11; DENV2 CPE: -6; Ecoli rRNA inh: -3; ERAP1 HTS inh: 0; PGC1a acetyl inh: 4

What do the screens show for `Cc1noc(C)c1NC(=O)Nc1ccc2c(c1)C(=O)N([C@@H](C)CO)C[C@@H](C)[C@@H](CN(C)C(=O)Nc1ccc(C(F)(F)F)cc1)O2`?
GSIS activator: -7; DENV2 CPE: 32*; Ecoli rRNA inh: -60; ERAP1 HTS inh: -3; PGC1a acetyl inh: 7

How did CC(=O)Nc1ccc(NC(=O)c2nc(S(=O)(=O)Cc3ccccc3)ncc2Cl)cc1 do in these assays?
GSIS activator: 60*; DENV2 CPE: -3; Ecoli rRNA inh: -2; ERAP1 HTS inh: -1; CaV13 FRET inh: -6

Results for C/C=C/c1ccc(C2[C@H]3CNC[C@@H]2N3C(=O)NCCC)cc1 (stereo partly drawn) ?
GSIS activator: 2; DENV2 CPE: 25*!; Ecoli rRNA inh: 5; ERAP1 HTS inh: -1; PGC1a acetyl inh: 9

What do the screens show for `CCOC(=O)N1CCN(CC(=O)Nc2c(C(=O)OC)[nH]c3cccc(Cl)c23)CC1`?
GSIS activator: 12; DENV2 CPE: 4; Ecoli rRNA inh: -15*; ERAP1 HTS inh: -4; CaV13 FRET inh: -3
